Screening results deposited in PubChem BioAssay by National Center for Advancing Translational Sciences (NCATS).
FMDV inh: foot and mouth disease virus antiviral activity | Potency, µM (highest dose often 57.9 µM), most hits filed as inhibitors | FMDV antiviral cell-based qHTS | 410,000 compounds, 1.2% hits | AID 1159524; calls by dose curve; tested in HEK293T cells; also: read-out not given here; nearly all actives have a fitted effect of over 45% in size
LASV entry inh: blocks Lassa virus binding to or entry into cells. Lassa virus pseudotype entry inhibition, cell reporter. Potency, µM (doses to about 37.9 µM), actives largely listed as inhibitors. 300,000 compounds, 1.2% hits. AID 540256; calls by dose curve; tested in HEK293 cells; also: nearly all actives have a fitted effect of over 50% in size
Marburg entry inh: blocks Marburg virus binding to or entry into cells; Marburg virus pseudotyped entry inhibition, cell reporter; Potency, µM (highest dose often 37.8 µM), most hits filed as inhibitors; 300,000 compounds, 1.8% hits; AID 540276; calls by dose curve; tested in HEK293 cells
RE007 growth inh: less growth of the S. pombe RE007 Vpr strain; 360,000 compounds, 0.21% hits; Potency, µM (titrated, usually from 92.2 µM), actives largely listed as inhibitors; S. pombe RE007 Vpr strain, BacTiter-Glo ATP luminescence, 24 h; active = well fitted falling curve with a large enough effect; inconclusive = small, poorly fitted or top-dose-only effect; inactive = no such curve, though single readings can be large or run the other way; also: nearly all actives have a fitted effect of over 50% in size
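Fission yeast strain RE007, carrying one chromosomally integrated HIV-1 vpr copy, was seeded at OD 0.01 in PMG+AL medium with 23 nL pinned compound. After 24 h at 30 °C and 99% humidity, viability was read by BacTiter-Glo luminescence.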
HCV inh: blocks hepatitis C virus | Huh7.5.1 HCVcc-Cre infection, luciferase reporter, 44 h | Potency, µM (highest dose often 41.8 µM), actives largely listed as inhibitors | 340,000 compounds, 3.4% hits
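Compounds are dispensed onto cells plated 4 h earlier at 1,000 per well, with HCVcc-Cre virus (about 0.5 moi) added next. Following 44 h of culture, luminescent signal is measured for 15 sec after 15 min with substrate at room temperature.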
Sm TGR block: blocks Schistosoma mansoni thioredoxin glutathione reductase; AID 485364; Potency, µM (top dose mostly 114 µM), usual class: inhibitors; purified TGR, DTNB reduction, TNB absorbance 405 nm; 360,000 compounds, 3% hits; Q962Y6; also: nearly all actives have a fitted effect of over 60% in size
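Kinetic colorimetric format: TGR-catalysed, NADPH-driven DTNB reduction monitored via TNB absorbance. Enzyme dispensed at 20 nM; compound exposure 15 min at room temperature before reaction start.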
Hits are given with their value; – = inactive; ? = inconclusive; · = no result shown; [ ] = dose if it differs, or a comment. Hits are enriched below; roughly 7.2% of the tested compounds scored in any of these assays. Unless noted, calls follow the shape of the dose curve; as a rule, active = well fitted curve in the direction sought with a large enough effect; inconclusive = small, poorly fitted or top-dose-only effect, or another doubt; inactive = no such curve, though single readings can be large; an effect the other way counts as inactive or inconclusive.

SMILES | FMDV inh | LASV entry inh | Marburg entry inh | RE007 growth inh | HCV inh | Sm TGR block
Cn1cc(CNC(=O)c2ccc3nc(Cc4ccccc4F)oc3c2)cn1 | – | – | – | – | – | –
CCc1cccc(NC(=O)CSC2=NS(=O)(=O)c3ccccc32)c1 | – | · | – | – | – | 3.2µM
CCCc1nc2sc3ccccc3c(=O)c2c(=O)n1Cc1ccco1 | – | – | – | – | – | 35µM
CCC(C)NC(=O)c1ccc2nc(Cc3ccc(OC)cc3)oc2c1 (configuration not stated) | – | ? | – | – | – | –
CCC(=O)N1N=C(c2cccs2)CC1c1ccc(C)cc1 (configuration not stated) | – | · | · | – | – | –
CCc1ccc(NC(=O)CN(c2ccc(C)cc2)S(=O)(=O)c2c(C)nn(C)c2C)cc1 | – | – | – | · | · | –
CCN(CC)CCCNC(=O)c1cc2c(-c3cccc(OC)c3)nn(C)c2s1 | – | · | · | · | 11µM | –
COc1cc(NC(=O)C2=C(C)Nc3nnnn3C2c2ccc(SC)cc2)c(OC)cc1Cl (configuration not stated) | – | – | – | · | · | –
COc1ccc(/C=C2\Sc3ccc(C(=O)NCc4cccnc4)cc3N(C)C2=O)cc1OC | ? | ? | ? | – | 8.91µM | –
COc1ccc(C)cc1C(=O)CCC(=O)Nc1ccccc1N1CCOCC1 | – | ? | – | – | ? | 22.4µM
CCc1nnc(NS(=O)(=O)c2ccc(NC(=S)NC(=O)c3cccnc3)cc2)s1 | – | – | ? | – | – | 18µM
CCNC(=O)O/N=C(\C)c1sc(-c2ccccc2)nc1C | – | – | ? | ? | 11µM | –
Cc1ccc(NC(=O)CN2C(=O)c3ccccc3Sc3ccc(C(=O)N4CCOCC4)cc32)cc1C | – | ? | · | · | · | –
COc1ccccc1OCCOCCOc1ccc(C)cc1[N+](=O)[O-] | – | – | – | · | – | –
COc1ccccc1CCNC(=O)C(=O)NCC(c1cccs1)S(=O)(=O)c1ccc(C)cc1 (configuration not stated) | – | – | · | · | · | ?
CCOCCCn1c(C)nc2c(c1=O)c1nc3ccccc3nc1n2CCC1=CCCCC1 | ? | ? | 10µM | – | – | –
CC(=O)Nc1c(C(=O)Nc2cccc(C)c2)nnn1-c1ccc(C)cc1 | – | ? | – | · | · | –
Cc1oc(-c2ccc(C(=O)NCCCOC(C)C)cc2)nc1CS(=O)(=O)c1ccccc1 | ? | – | · | · | · | ?
O=c1nccc(N/N=C/c2ccccc2O)[nH]1 | – | ? | 5.62µM | – | ? | –
CN(C)CCCN(C(=O)c1ccc(S(=O)(=O)N2CCCC2)cc1)c1nc2ccc(Br)cc2s1 | – | ? | 10µM | – | ? | –
CC(=O)Nc1ccc(C(=O)Nc2ccc3c(c2)N(C2CCCC2)C(=O)c2ccccc2S3)cc1 | ? | 6.31µM | · | · | · | –
COc1ccc([C@]23Cc4c(ccc5ccccc45)[C@H](O2)c2c(cc(-c4ccccc4)oc2=O)O3)cc1 | · | · | – | · | · | ·
COc1ccc(S(=O)(=O)N2CCN(C(=O)c3cc(-c4ccc(Br)cc4)n[nH]3)CC2)cc1OC | ? | 10µM | ? | – | ? | –
O=C1NN(c2ccccc2)C(=O)/C1=C\c1cccc(OC(=O)c2cccs2)c1 | ? | – | – | – | – | 35.5µM
CC(=O)C1=C(c2ccc(C)cc2)N(C(C)=O)n2c(nnc2-c2ccccc2)S1 | – | – | · | · | · | –
SMILES | FMDV inh | LASV entry inh | Marburg entry inh | RE007 growth inh | HCV inh | Sm TGR block
CC(=O)Nc1cc(-c2ccc(C(=O)NC3CC3)cc2)cn2c(-c3cccc(C(F)(F)F)c3)cnc12 | 25.1µM | · | · | – | · | ·
O=C1CC(Nc2ccccc2)C(=O)N1c1ccc(N2CCOCC2)cc1 (configuration not stated) | – | – | – | – | – | –
Cc1nn(-c2ccccc2)nc1CNC(=O)c1ncoc1-c1ccccc1 | ? | · | · | – | 10µM | –
O=C(CCN1C(=O)/C(=C\c2ccco2)SC1=S)Nc1ccc(C(=O)O)c(O)c1 | – | · | · | – | – | 18µM
CCC1CN(CC(=O)NC(C)CO)Cc2cc(OC)ccc2O1 (configuration not stated) | – | · | · | · | · | ·
CC(C)(C)c1ccc(CN(Cc2ccco2)c2cnc(S(C)(=O)=O)nc2C(=O)Nc2ccc(F)cc2)cc1 | – | – | ? | · | · | –
CCn1c2ccccc2c2cnc(N=CN(C)C)c(C#N)c21 | ? | – | ? | – | 12.6µM | –
Cc1oc(-c2ccccc2NC(=O)C2CCC2)nc1CNC(=O)c1ccc(C#CC(C)(C)O)cc1 | – | · | · | · | · | ·
CCCCCCCCCCCCCCCCCCOC[C@H](COP(=O)([O-])OCC[N+](C)(C)C)OC | –[6.7 µM] | ? | ? | · | · | ·
C=CCc1ccc(OCCCCNC2CCCC2)c(OC)c1 | – | ? | ? | – | 10µM | –
O=C(c1cnccn1)N1CCC[C@@]2(CCN(Cc3ccccc3)C2)C1 | – | · | · | · | · | ·
Cc1ccc(S(=O)(=O)Cn2nnnc2C(C(C)C)N2CCc3ccccc3C2)cc1 (configuration not stated) | · | ? | ? | – | ? | 28µM
COc1ccc(NC(=O)CSc2ccc(-c3ccco3)nn2)cc1OC | ? | – | – | – | ? | 45µM
COc1cccc(-c2nn(C)c3sc(C(=O)NCc4ccco4)cc23)c1 | – | ? | – | – | 7.1µM | –
Nc1nc(N)c(N=Nc2ccc(S(N)(=O)=O)cc2)c(=O)[nH]1 | – | · | · | · | – | –
COc1cccc(C(C(=O)NCc2ccccc2)N(C(=O)Cn2nnc3ccccc32)c2cccc(C(C)=O)c2)c1 (configuration not stated) | – | – | – | · | · | –
CCOc1ccccc1CNC(=O)c1ccc2nc(Cc3ccc(OC)cc3)oc2c1 | – | – | · | · | · | –
Cc1cc(NC(=O)c2ccc3c(c2)C(=O)N(C2CCCCC2)C3=O)no1 | – | – | – | – | – | –
Cc1ccc(OCCCCNC2CCCCC2)c(C)c1 | ? | ? | 7.3µM | – | 12.6µM | –
O=C(/C=C/c1ccc(O)c(O)c1)c1ccccc1O | – | – | – | ? | ? | ?
CCn1c(=O)cc(SCC(=O)Nc2cc(OC)c(OC)c(OC)c2)c2ccccc21 | ? | – | – | – | ? | –
Cc1cc(-c2ccc(N3CCOCC3)cc2)nc2ccccc12 | – | – | ? | ? | ? | –
O=C(CN1C(=O)c2cccc3cccc(c23)C1=O)N1CCN(Cc2ccc3c(c2)OCO3)CC1 | ? | – | – | – | 22.4µM | –
CCCCc1ccc(NC(=O)N2CCN(c3cc(C)nc4ccccc34)CC2)c(C)c1 | 35.5µM | · | · | – | 6.31µM | –
O=C(/C=C/c1ccccc1)NC(=O)c1ccccc1O | – | · | – | ? | – | –
Cc1nn(-c2ccccc2)nc1CNC(=O)CC(C)(C)C | – | · | · | – | – | –
CCN(c1cccc(C)c1)S(=O)(=O)c1ccc(N2CCCCS2(=O)=O)cc1 | – | – | · | · | · | –
COc1ccc2c(=O)c3c(=O)n(Cc4ccco4)c(-c4cc(OC)c(OC)c(OC)c4)nc3oc2c1 | – | – | – | – | – | ?
